The source of these data is ChEMBL document CHEMBL3988442, “University of Dundee, Small-Polar-MMV Screening Library” (2021).

Experiment [1] has as its target T1, Aspartate--tRNA(Asp/Asn) ligase (Mycobacterium tuberculosis (strain ATCC 25618 / H37Rv)) (UniProt P9WFW3). Note: in the data most compounds retested in dose-response had high values.
T1 sequence (whole entry): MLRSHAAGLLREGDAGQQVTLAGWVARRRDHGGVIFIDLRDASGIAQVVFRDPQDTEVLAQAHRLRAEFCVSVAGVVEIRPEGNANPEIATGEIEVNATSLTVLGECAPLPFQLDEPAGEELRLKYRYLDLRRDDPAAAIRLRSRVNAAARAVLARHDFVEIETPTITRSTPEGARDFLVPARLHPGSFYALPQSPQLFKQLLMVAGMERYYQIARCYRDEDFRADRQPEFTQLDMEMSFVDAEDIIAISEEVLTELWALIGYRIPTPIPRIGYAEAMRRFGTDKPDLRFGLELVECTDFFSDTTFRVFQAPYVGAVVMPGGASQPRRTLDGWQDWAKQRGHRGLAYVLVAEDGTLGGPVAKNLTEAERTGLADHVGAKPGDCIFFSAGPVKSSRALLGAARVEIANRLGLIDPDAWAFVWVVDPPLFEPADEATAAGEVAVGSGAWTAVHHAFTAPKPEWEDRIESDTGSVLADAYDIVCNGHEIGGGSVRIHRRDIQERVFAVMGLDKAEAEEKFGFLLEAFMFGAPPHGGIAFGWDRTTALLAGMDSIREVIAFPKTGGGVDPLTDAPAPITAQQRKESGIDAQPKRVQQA
The experiment in a line: Assay for Asp RNA synthetase-1 from Mycobacterium tuberculosis. More on the design: scale not given: direction of the effect not stated beside the values. As to conditions: 30 µM. Type of experiment: functional.

The target in experiment [2] is Shiga toxin 2 (Escherichia coli O157:H7) (UniProt P09385+P09386). The experiment in a line: E. coli 0.157:H7 Shiga Toxin SOP - stx2 screening assay. Type of experiment: functional. More on the design: scale not given: direction of the effect not stated beside the values. To be noted: 30 µM.

In the case of `Cc1n[nH]cc1C(=O)N1CCCC(n2nnc3cc(F)ccc32)C1` (stereo not given), the results for the Percent Effect in experiment [1] and in experiment [2] were -7.43% and -9.56%, respectively.

On to `Cn1c(CC2CCS(=O)(=O)C2)nnc1SCCOc1cccc(Cl)c1` (stereo not given), for which the Percent Effect is 2.13% in experiment [1] and -13% in experiment [2].

`COCCOc1ncccc1C(=O)Nc1ccc(-n2cncn2)c(F)c1`: the Percent Effect in experiment [1] is -3.21%; in experiment [2], 30.5%.

Consider `Cc1nc2cc(C3CCN(Cc4cccc(F)c4F)C3)nn2c(O)c1C` (stereo not given), for which the Percent Effect in experiment [1] is 2.37%; in experiment [2], -139%.

Turning to `COc1ccccc1CC(=O)NS(=O)(=O)c1cncc(Br)c1`, the Percent Effect in experiment [1] is -6.19%; in experiment [2], 10.1%.

Turning to `Cc1noc([C@H]2COC[C@H]3CN(C(=O)Cc4ccc(F)cc4)C[C@H]32)n1`, the figures for the Percent Effect in experiment [1] and in experiment [2] were -3.45% and 23.4%, respectively.

On to `Cc1ccc(C(O)CNCCn2cccn2)cc1C` (stereo not given), for which the values for the Percent Effect in experiment [1] and in experiment [2] were -5.54% and 2.86%, respectively.

As for `CCOc1ccccc1C(CC(=O)Nc1nc(C)cs1)NC(C)=O` (stereo not given), the Percent Effect in experiment [1] is -0.233%; in experiment [2], 30.8%.

`CCc1ccc(CN2CCC3(CC2)CC(N2CCN(C)CC2)CO3)cc1` (stereo not given): the Percent Effect in experiment [1] was 2.64%; in experiment [2], 1.21%.

In the case of `CCc1cc(NCCNc2cccnc2)n2nccc2n1`, the Percent Effect in experiment [1] is 0.0112%; in experiment [2] it was -5.46%.

For `CCC(O)CN1CCN(C(=O)c2cccn2Cc2cccs2)CC1` (stereo not given), the Percent Effect in experiment [1] is 0.685%; in experiment [2], 9.26%.

As for `CCc1nc(C2CCCN2CC(=O)Nc2sc(C)c(C)c2C)no1` (stereo not given), the Percent Effect in experiment [1] was determined as 0.212%; in experiment [2] it was 8.78%.

Consider `CC(=O)NCC(=O)N1C[C@H](OCc2cccnc2)[C@H]2COC[C@H]21`, for which the Percent Effect in experiment [1] is -1.31%; in experiment [2], -22.3%.

In the case of `Cc1ccccc1CS(=O)(=O)CC(=O)NCc1ccccc1F`, the Percent Effect was 7.37% in experiment [1] and 10.5% in experiment [2].

With `O=C(CCc1ccccn1)N1CCN(C(=O)CC2CCCCC2)CC1`, the Percent Effect in experiment [1] was -2.28%; in experiment [2] it was 3.5%.

On to `CCc1nc(C2CCCN2C(=O)c2nc(C)n3ccccc23)no1` (stereo not given), for which the Percent Effect in experiment [1] was -1.96%; in experiment [2], -2.42%.

Take `CCS(=O)(=O)c1ncc(CN(C)Cc2ccccn2)n1CCOC`: the Percent Effect in experiment [1] stood at 0.893%; in experiment [2], 6.2%.

With `CC(C)(C)C(=O)NCCn1ccc(-c2ccncc2)n1`, the Percent Effect was -3.08% in experiment [1] and -20% in experiment [2].

`Cc1cnn(CC2CN(CC(=O)NCc3ccccn3)CCO2)c1` (stereo not given): the Percent Effect is -8.24% in experiment [1] and -5.07% in experiment [2].

`O=S(=O)(c1cccnc1)N1CCN(CCn2ccnc2)CC1`: the Percent Effect in experiment [1] is -4.66%; in experiment [2] it was -38.1%.

As to `O=S(=O)(C1CC1)N1CCOCC2(CCN(c3ccccn3)C2)C1` (stereo not given), the figures for the Percent Effect in experiment [1] and in experiment [2] were 8.28% and -47.5%, respectively.

As for `Cc1nn(C)cc1CN1CCC(C2Nc3ccccc3S(=O)(=O)N2)CC1` (stereo not given), the Percent Effect was -0.223% in experiment [1] and 14.6% in experiment [2].

Take `CC(=O)N1CC(Cc2nccc3ccn(C)c23)C1`: the Percent Effect in experiment [1] was 1.31%; in experiment [2], -32.1%.

In the case of `O=C(Nc1ccc(N2CCCC2)nc1)N1CCc2ccccc2C1`, the Percent Effect was 2.91% in experiment [1] and -147% in experiment [2].

With `CCN(CCn1cccn1)Cc1nc(-c2cccs2)oc1C`, the figures for the Percent Effect in experiment [1] and in experiment [2] were -0.251% and 7.38%, respectively.

For the molecule `CCc1noc(C)c1C(=O)N1CCCC1Cn1cc(C)cn1` (stereo not given), the values for the Percent Effect in experiment [1] and in experiment [2] were 4.02% and 31.4%, respectively.

Regarding `Cc1ccc2cnn(CCC(=O)NCc3c(C)nn(C)c3C)c2c1`, the results for the Percent Effect in experiment [1] and in experiment [2] were 8.17% and -18.4%, respectively.

As for `CC(NC(=O)CNCCn1cccn1)c1ccc2c(c1)CCCC2` (stereo not given), the Percent Effect in experiment [1] is -4.86%; in experiment [2] it was -9.4%.

In the case of `COCC1CCN(C(=O)c2cccc(S(=O)(=O)NC3CCCC3)c2)C1` (stereo not given), the Percent Effect was -0.437% in experiment [1] and -4.97% in experiment [2].

Turning to `COCC(=O)N1CC[C@H]2C[C@@H](c3nnc(C4CC4)o3)O[C@@H]2C1`, the Percent Effect is -1.34% in experiment [1] and -18.9% in experiment [2].

For `CCc1ccc(C(=O)N2CCN(CC(C)O)CC2)o1` (stereo not given), the Percent Effect came to 0.745% in experiment [1] and 5.26% in experiment [2].

As for `CN(C)S(=O)(=O)N1CCN(C(=O)c2ccc3ccn(C)c3c2)CC1`, the Percent Effect in experiment [1] is -0.254%; in experiment [2] it was 4.4%.

For the molecule `Cc1cc(OCC(=O)N2CCCC(c3ccn[nH]3)C2)no1` (stereo not given), the Percent Effect in experiment [1] is -5.07%; in experiment [2], 2.75%.

For the molecule `CCc1nc(NCCCn2cccn2)c2c(n1)c(C)nn2C`, the Percent Effect in experiment [1] is -0.755%; in experiment [2], -14.3%.

For the molecule `O=C(Nc1nc2c(s1)CN(S(=O)(=O)C1CC1)CC2)c1c(F)cccc1F`, the Percent Effect in experiment [1] is -0.834%; in experiment [2] it was 2.22%.

For the molecule `Cn1cc(CN2CC[C@H]3C[C@H](c4nc(C5CC5)cs4)O[C@@H]3C2)cn1`, the Percent Effect in experiment [1] is -0.624%; in experiment [2] it was -28.1%.

Turning to `CC(=O)c1cccc(NC(=O)COc2c(C)n(C)ccc2=O)c1`, the Percent Effect in experiment [1] was 1.07%; in experiment [2], -59.3%.

With `COCC(=O)NCc1cc(=O)n2c(n1)CN(Cc1ccsc1)CCC2`, the Percent Effect in experiment [1] came out at 5.55%; in experiment [2], 10%.

Regarding `CCc1nnc2n1CCN(C(=O)COCCc1ccccc1)C2`, the Percent Effect in experiment [1] came out at 3.29%; in experiment [2] it was 24.8%.

In the case of `Cc1ccc(F)c(-n2nnc(C(=O)O)c2-c2ccncc2)c1`, the values for the Percent Effect in experiment [1] and in experiment [2] were 6.35% and -7.89%, respectively.

With `CSc1ncccc1C(=O)N1C[C@H]2CC[C@@H]1CN(c1cnccn1)C2`, the Percent Effect was 7.16% in experiment [1] and -42.6% in experiment [2].

With `CC(=O)N1CCCC1c1ccc(-c2c(C)noc2C)cn1` (stereo not given), the Percent Effect in experiment [1] was -1.44%; in experiment [2], -2.58%.

Turning to `CCn1cnnc1C1CCN(C(=O)COc2ccccc2)CC1`, the Percent Effect in experiment [1] is -1.18%; in experiment [2] it was -10%.

For the molecule `Cc1[nH]nc2ncc(C(=O)N3CCN(CC(C)C)CC3)cc12`, the Percent Effect in experiment [1] is -2.36%; in experiment [2], 33.6%.

For the molecule `Cc1cnn(C2CN(CC(=O)NCCc3ccccc3)C2)c1`, the Percent Effect in experiment [1] is -1.74%; in experiment [2], 32.1%.

In the case of `CCOc1cc(C)nc(N2CCN(C(=O)c3ccnn3C)CC2)n1`, the Percent Effect in experiment [1] is -2.8%; in experiment [2] it was 2.54%.

Turning to `COCc1ccccc1CNCc1c(C)nn(C)c1N(C)C`, the Percent Effect in experiment [1] was 0.533%; in experiment [2] it was 22.6%.

Take `CCCc1nnsc1C(=O)NCC1CCN(S(C)(=O)=O)CC1`: the Percent Effect in experiment [1] was -7.1%; in experiment [2], -1.41%.

On to `c1cncc(N2CCOCC3(CCCN(c4nncs4)C3)C2)c1` (stereo not given), for which the results for the Percent Effect in experiment [1] and in experiment [2] were 2.36% and -5.55%, respectively.

`Cc1cnn(CC2CCCCN2Cc2noc(C3CC3)n2)c1` (stereo not given): the results for the Percent Effect in experiment [1] and in experiment [2] were -2.57% and 26.8%, respectively.
